Results published in article PMC11006913.

What was measured:
Assay in all cases: PBM; 200 nM protein, PBS
Settings in all cases: dsDNA, one strand shown
HESX1 [1] = molecular target: HESX1 (Homo sapiens, UniProt Q9UBX0 95-180, R165K)
HOXB4 [2] = molecular target: HOXB4 (Homo sapiens, UniProt P17483 148-234)
SHOX [3] = molecular target: SHOX (Homo sapiens, UniProt O15266 103-189)
HESX1 [4] = molecular target: HESX1 (Homo sapiens, UniProt Q9UBX0 95-180)
HOXA4 = HOXA4 (Homo sapiens, UniProt Q00056 201-287, R217L)
HOXB4 [5] = molecular target: HOXB4 (Homo sapiens, UniProt P17483 148-234, V174I)
MSX2 [6] = molecular target: MSX2 (Homo sapiens, UniProt P35548 130-214, R199I)
ALX3 [7] = molecular target: ALX3 (Homo sapiens, UniProt O95076 139-225, N203Q)
SHOX [8] = molecular target: SHOX (Homo sapiens, UniProt O15266 103-189, R173C)
ALX3 [9] = molecular target: ALX3 (Homo sapiens, UniProt O95076 139-225)
PROP1 [10] = molecular target: PROP1 (Homo sapiens, UniProt O75360 56-141)
HESX1 [11] = molecular target: HESX1 (Homo sapiens, UniProt Q9UBX0 95-180, R109Q)
PROP1 [12] = molecular target: PROP1 (Homo sapiens, UniProt O75360 56-141, R99H)
ALX3 [13] = molecular target: ALX3 (Homo sapiens, UniProt O95076 139-225, L168Q)
HESX1 [14] = molecular target: HESX1 (Homo sapiens, UniProt Q9UBX0 95-180, P111T)
ALX3 [15] = molecular target: ALX3 (Homo sapiens, UniProt O95076 139-225, L168V)
PROP1 [16] = molecular target: PROP1 (Homo sapiens, UniProt O75360 56-141, F88S)
MSX2 [17] = molecular target: MSX2 (Homo sapiens, UniProt P35548 130-214, F161Y)
HESX1 [18] = molecular target: HESX1 (Homo sapiens, UniProt Q9UBX0 95-180, F115L)
ALX3 [19] = molecular target: ALX3 (Homo sapiens, UniProt O95076 139-225, N203S)
Chain of ALX3 (Homo sapiens, UniProt O95076 139-225, N203S) (O95076 139-225 N203S): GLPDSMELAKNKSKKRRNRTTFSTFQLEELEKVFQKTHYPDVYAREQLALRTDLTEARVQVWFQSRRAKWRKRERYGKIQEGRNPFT

Chain of HESX1 (Homo sapiens, UniProt Q9UBX0 95-180, P111T) (Q9UBX0 95-180 P111T): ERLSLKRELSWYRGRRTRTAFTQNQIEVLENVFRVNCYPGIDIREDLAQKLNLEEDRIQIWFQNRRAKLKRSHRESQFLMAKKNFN
Chain of HOXB4 (Homo sapiens, UniProt P17483 148-234, V174I) (P17483 148-234 V174I): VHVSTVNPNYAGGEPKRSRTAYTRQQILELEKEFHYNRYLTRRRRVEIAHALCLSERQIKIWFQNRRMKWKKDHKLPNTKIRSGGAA
Chain of SHOX (Homo sapiens, UniProt O15266 103-189) (O15266 103-189): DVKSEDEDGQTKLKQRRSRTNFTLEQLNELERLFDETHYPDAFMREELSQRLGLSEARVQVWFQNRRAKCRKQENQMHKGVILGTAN
Chain of HESX1 (Homo sapiens, UniProt Q9UBX0 95-180, R109Q) (Q9UBX0 95-180 R109Q): as the sequence (Q9UBX0 95-180 P111T) above, with R15Q, T17P counted along it
Chain of ALX3 (Homo sapiens, UniProt O95076 139-225, N203Q) (O95076 139-225 N203Q): as the sequence (O95076 139-225 N203S) above, with S65Q counted along it
Chain of HOXB4 (Homo sapiens, UniProt P17483 148-234) (P17483 148-234): as the sequence (P17483 148-234 V174I) above, with I27V counted along it
Chain of PROP1 (Homo sapiens, UniProt O75360 56-141, F88S) (O75360 56-141 F88S): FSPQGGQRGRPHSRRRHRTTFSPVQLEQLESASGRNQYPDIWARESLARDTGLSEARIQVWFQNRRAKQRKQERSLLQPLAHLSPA
Chain of MSX2 (Homo sapiens, UniProt P35548 130-214, F161Y) (P35548 130-214 F161Y): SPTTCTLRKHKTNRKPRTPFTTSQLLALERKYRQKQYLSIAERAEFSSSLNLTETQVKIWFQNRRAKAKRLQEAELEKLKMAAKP
Chain of PROP1 (Homo sapiens, UniProt O75360 56-141) (O75360 56-141): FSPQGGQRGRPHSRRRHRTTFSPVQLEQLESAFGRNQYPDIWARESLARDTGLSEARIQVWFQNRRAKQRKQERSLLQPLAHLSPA
Chain of HESX1 (Homo sapiens, UniProt Q9UBX0 95-180, R165K) (Q9UBX0 95-180 R165K): as the sequence (Q9UBX0 95-180 P111T) above, with T17P, R71K counted along it
Chain of MSX2 (Homo sapiens, UniProt P35548 130-214, R199I) (P35548 130-214 R199I): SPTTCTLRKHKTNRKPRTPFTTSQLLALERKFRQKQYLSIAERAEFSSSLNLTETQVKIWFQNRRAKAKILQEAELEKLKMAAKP
Chain of ALX3 (Homo sapiens, UniProt O95076 139-225, L168Q) (O95076 139-225 L168Q): as the sequence (O95076 139-225 N203S) above, with L30Q, S65N counted along it
Chain of HESX1 (Homo sapiens, UniProt Q9UBX0 95-180) (Q9UBX0 95-180): as the sequence (Q9UBX0 95-180 P111T) above, with T17P counted along it
Chain of PROP1 (Homo sapiens, UniProt O75360 56-141, R99H) (O75360 56-141 R99H): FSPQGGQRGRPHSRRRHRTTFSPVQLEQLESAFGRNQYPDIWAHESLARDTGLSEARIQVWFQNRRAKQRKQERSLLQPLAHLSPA
Chain of ALX3 (Homo sapiens, UniProt O95076 139-225, L168V) (O95076 139-225 L168V): as the sequence (O95076 139-225 N203S) above, with L30V, S65N counted along it
Chain of HESX1 (Homo sapiens, UniProt Q9UBX0 95-180, F115L) (Q9UBX0 95-180 F115L): as the sequence (Q9UBX0 95-180 P111T) above, with T17P, F21L counted along it
Chain of HOXA4 (Q00056 201-287 R217L): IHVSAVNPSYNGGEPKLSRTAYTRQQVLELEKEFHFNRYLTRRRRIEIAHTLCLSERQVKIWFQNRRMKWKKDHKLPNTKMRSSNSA
Chain of ALX3 (Homo sapiens, UniProt O95076 139-225) (O95076 139-225): as the sequence (O95076 139-225 N203S) above, with S65N counted along it
Chain of SHOX (Homo sapiens, UniProt O15266 103-189, R173C) (O15266 103-189 R173C): as the sequence (O15266 103-189) above, with R71C counted along it

Row | Sequence | binding signal (HESX1 [1]) | binding signal (HOXB4 [2]) | binding signal (SHOX [3]) | binding signal (HESX1 [4]) | binding signal (HOXA4) | binding signal (HOXB4 [5]) | binding signal (MSX2 [6]) | binding signal (ALX3 [7]) | binding signal (SHOX [8]) | binding signal (ALX3 [9]) | binding signal (PROP1 [10]) | binding signal (HESX1 [11]) | binding signal (PROP1 [12]) | binding signal (ALX3 [13]) | binding signal (HESX1 [14]) | binding signal (ALX3 [15]) | binding signal (PROP1 [16]) | binding signal (MSX2 [17]) | binding signal (HESX1 [18]) | binding signal (ALX3 [19])
1 | TAATTAGA | 13.5 upbm affinity estimate (log intensity, higher = more binding, comparable within an allelic series) | 13.5 upbm affinity estimate (log intensity, higher = more binding, comparable within an allelic series) | 13.1 upbm affinity estimate (log intensity, higher = more binding, comparable within an allelic series) | 13.5 upbm affinity estimate (log intensity, higher = more binding, comparable within an allelic series) | 12.5 upbm affinity estimate (log intensity, higher = more binding, comparable within an allelic series) | 14.2 upbm affinity estimate (log intensity, higher = more binding, comparable within an allelic series) | 13.2 upbm affinity estimate (log intensity, higher = more binding, comparable within an allelic series) | 8.56 upbm affinity estimate (log intensity, higher = more binding, comparable within an allelic series) | 10.5 upbm affinity estimate (log intensity, higher = more binding, comparable within an allelic series) | 12.9 upbm affinity estimate (log intensity, higher = more binding, comparable within an allelic series) | 12.2 upbm affinity estimate (log intensity, higher = more binding, comparable within an allelic series) | 10 upbm affinity estimate (log intensity, higher = more binding, comparable within an allelic series) | 12.2 upbm affinity estimate (log intensity, higher = more binding, comparable within an allelic series) | 11.3 upbm affinity estimate (log intensity, higher = more binding, comparable within an allelic series) | 12.1 upbm affinity estimate (log intensity, higher = more binding, comparable within an allelic series) | 10.9 upbm affinity estimate (log intensity, higher = more binding, comparable within an allelic series) | 8.08 upbm affinity estimate (log intensity, higher = more binding, comparable within an allelic series) | 13.7 upbm affinity estimate (log intensity, higher = more binding, comparable within an allelic series) | 8.35 upbm affinity estimate (log intensity, higher = more binding, comparable within an allelic series) | 8.71 upbm affinity estimate (log intensity, higher = more binding, comparable within an allelic series)
2 | TATTAGAA | 8 upbm affinity estimate (log intensity, higher = more binding, comparable within an allelic series) | 10.9 upbm affinity estimate (log intensity, higher = more binding, comparable within an allelic series) | – | 8.34 upbm affinity estimate (log intensity, higher = more binding, comparable within an allelic series) | – | 11 upbm affinity estimate (log intensity, higher = more binding, comparable within an allelic series) | – | – | – | – | – | – | – | – | 7.87 upbm affinity estimate (log intensity, higher = more binding, comparable within an allelic series) | – | – | – | – | –
3 | GTAATTGA | 12.5 upbm affinity estimate (log intensity, higher = more binding, comparable within an allelic series) | 13.1 upbm affinity estimate (log intensity, higher = more binding, comparable within an allelic series) | 11.9 upbm affinity estimate (log intensity, higher = more binding, comparable within an allelic series) | 12.6 upbm affinity estimate (log intensity, higher = more binding, comparable within an allelic series) | 12 upbm affinity estimate (log intensity, higher = more binding, comparable within an allelic series) | 13.8 upbm affinity estimate (log intensity, higher = more binding, comparable within an allelic series) | 12.5 upbm affinity estimate (log intensity, higher = more binding, comparable within an allelic series) | 8.3 upbm affinity estimate (log intensity, higher = more binding, comparable within an allelic series) | 9.41 upbm affinity estimate (log intensity, higher = more binding, comparable within an allelic series) | 12.4 upbm affinity estimate (log intensity, higher = more binding, comparable within an allelic series) | 11.3 upbm affinity estimate (log intensity, higher = more binding, comparable within an allelic series) | 8.99 upbm affinity estimate (log intensity, higher = more binding, comparable within an allelic series) | 11.5 upbm affinity estimate (log intensity, higher = more binding, comparable within an allelic series) | 10.4 upbm affinity estimate (log intensity, higher = more binding, comparable within an allelic series) | 11 upbm affinity estimate (log intensity, higher = more binding, comparable within an allelic series) | 9.76 upbm affinity estimate (log intensity, higher = more binding, comparable within an allelic series) | 7.49 upbm affinity estimate (log intensity, higher = more binding, comparable within an allelic series) | 13.4 upbm affinity estimate (log intensity, higher = more binding, comparable within an allelic series) | 7.6 upbm affinity estimate (log intensity, higher = more binding, comparable within an allelic series) | 8.44 upbm affinity estimate (log intensity, higher = more binding, comparable within an allelic series)
4 | CAATTATC | 13 upbm affinity estimate (log intensity, higher = more binding, comparable within an allelic series) | 13 upbm affinity estimate (log intensity, higher = more binding, comparable within an allelic series) | 11.8 upbm affinity estimate (log intensity, higher = more binding, comparable within an allelic series) | 13.1 upbm affinity estimate (log intensity, higher = more binding, comparable within an allelic series) | 11.9 upbm affinity estimate (log intensity, higher = more binding, comparable within an allelic series) | 13.6 upbm affinity estimate (log intensity, higher = more binding, comparable within an allelic series) | 13 upbm affinity estimate (log intensity, higher = more binding, comparable within an allelic series) | 8.4 upbm affinity estimate (log intensity, higher = more binding, comparable within an allelic series) | 9.58 upbm affinity estimate (log intensity, higher = more binding, comparable within an allelic series) | 12.5 upbm affinity estimate (log intensity, higher = more binding, comparable within an allelic series) | 11.5 upbm affinity estimate (log intensity, higher = more binding, comparable within an allelic series) | 9.41 upbm affinity estimate (log intensity, higher = more binding, comparable within an allelic series) | 11.7 upbm affinity estimate (log intensity, higher = more binding, comparable within an allelic series) | 10.6 upbm affinity estimate (log intensity, higher = more binding, comparable within an allelic series) | 11.4 upbm affinity estimate (log intensity, higher = more binding, comparable within an allelic series) | 10.1 upbm affinity estimate (log intensity, higher = more binding, comparable within an allelic series) | 7.73 upbm affinity estimate (log intensity, higher = more binding, comparable within an allelic series) | 13.7 upbm affinity estimate (log intensity, higher = more binding, comparable within an allelic series) | 8 upbm affinity estimate (log intensity, higher = more binding, comparable within an allelic series) | 8.56 upbm affinity estimate (log intensity, higher = more binding, comparable within an allelic series)
5 | CAATTAAA | 12.6 upbm affinity estimate (log intensity, higher = more binding, comparable within an allelic series) | – | 12 upbm affinity estimate (log intensity, higher = more binding, comparable within an allelic series) | 12.6 upbm affinity estimate (log intensity, higher = more binding, comparable within an allelic series) | 12.1 upbm affinity estimate (log intensity, higher = more binding, comparable within an allelic series) | – | 13.1 upbm affinity estimate (log intensity, higher = more binding, comparable within an allelic series) | 8.41 upbm affinity estimate (log intensity, higher = more binding, comparable within an allelic series) | 9.46 upbm affinity estimate (log intensity, higher = more binding, comparable within an allelic series) | 12.6 upbm affinity estimate (log intensity, higher = more binding, comparable within an allelic series) | 11.6 upbm affinity estimate (log intensity, higher = more binding, comparable within an allelic series) | 9.38 upbm affinity estimate (log intensity, higher = more binding, comparable within an allelic series) | 11.6 upbm affinity estimate (log intensity, higher = more binding, comparable within an allelic series) | 10.7 upbm affinity estimate (log intensity, higher = more binding, comparable within an allelic series) | 11.3 upbm affinity estimate (log intensity, higher = more binding, comparable within an allelic series) | 10.3 upbm affinity estimate (log intensity, higher = more binding, comparable within an allelic series) | 7.64 upbm affinity estimate (log intensity, higher = more binding, comparable within an allelic series) | 13.7 upbm affinity estimate (log intensity, higher = more binding, comparable within an allelic series) | 7.76 upbm affinity estimate (log intensity, higher = more binding, comparable within an allelic series) | 8.55 upbm affinity estimate (log intensity, higher = more binding, comparable within an allelic series)
